# High-throughput results deposited in PubChem BioAssay by Broad Institute.
# Hedgehog inh = Hedgehog pathway signaling inhibitors, primary screen, luminescence, Shh-LIGHT2 cells, Gli-luciferase | AID 2313, 2010 | Shh-LIGHT2 Gli-luciferase reporter, 30 h | 2.1% of 22,000 active | inhibition, % (concentration not given with the values);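 active means mean inhibition across valid replicates above about 65%, limit read from the data; inconclusive means mean under the limit, yet half or more replicates past it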;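 further: pathway switched on by Shh-conditioned medium diluted 1 in 25 in low serum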
# NOMO-1 viab = NOMO-1 AML cell viability reduction, primary screen, STK33 inhibitor project, CellTiter-Glo luminescence; NOMO-1 AML viability, 72 h; inhibition, % (concentration not given with the values); 7.5% of 37,000 active; in the data active means inhibition above about 80%; inconclusive means no clear call, values can overlap the other calls
# MITF inh = inhibitors of MITF, primary screen, MITF inhibitor project, cell-based, luminescence; 0.28% of 37,000 active; inhibition, % (no concentration beside the values); TRPM1 promoter luciferase, 24 h; in the data active means inhibition above about 85%; inconclusive means no clear call, values can overlap the other calls; inactive means below about 68%;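 further: human melanocyte line stably carrying TRPM1 promoter luciferase reporter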
# Hits are given with their value; n = inactive; u = inconclusive; x = no result given. An excerpt weighted towards active compounds, which were near 8.1% of everything screened.
SMILES,Hedgehog inh,NOMO-1 viab,MITF inh
C[C@@H]1CN([C@@H](C)CO)C(=O)Cc2cc(NC(=O)Nc3cccc4ccccc34)ccc2O[C@@H]1CN(C)Cc1ccc(Cl)c(Cl)c1,n,128.6,n
CC1=CC(=O)OC(c2ccccc2)C1 (centres undefined),n,n,n
C[C@@H]1CN([C@@H](C)CO)C(=O)c2cc(NS(=O)(=O)c3ccc(Cl)cc3)ccc2O[C@H]1CN(C)Cc1ccc(C(=O)Nc2ccccc2N)cc1,x,u,n
c1ccc(C2OCC3OC(c4ccccc4)OC3CO2)cc1 (centres undefined),x,n,n
C[C@@H]1CN([C@@H](C)CO)C(=O)c2cc(NC(=O)Nc3ccc4c(c3)OCO4)ccc2O[C@H]1CN(C)Cc1ccccc1,n,n,n
C[C@@H]1CN([C@@H](C)CO)C(=O)c2cc(NC(=O)Nc3ccc(C(F)(F)F)cc3)ccc2O[C@@H]1CN(C)S(=O)(=O)c1cccs1,n,109,n
COc1ccc(NC(=O)Nc2ccc3c(c2)C(=O)N([C@H](C)CO)C[C@@H](C)[C@@H](CN(C)Cc2ccc(Cl)c(Cl)c2)O3)cc1,x,98,n
COc1ccc(S(=O)(=O)Nc2ccc3c(c2)CC(=O)N([C@@H](C)CO)C[C@H](C)[C@@H](CN(C)Cc2ccc(C(F)(F)F)cc2)O3)cc1,n,112.5,n
C[C@H]1CN([C@@H](C)CO)C(=O)c2cccc(N(C)C)c2O[C@H]1CN(C)C(=O)Nc1ccccc1,n,n,n
C[C@H](CO)N1C[C@H](C)[C@H](CN(C)Cc2ccc3c(c2)OCO3)Oc2ccc(NC(=O)Cc3ccccc3)cc2C1=O,n,108.7,n
Cc1ccc2c(CC(=O)NCc3ccco3)coc2c1C,x,115,n
CC(=O)Cc1ccccc1OCC(=O)O,x,n,n
COc1ccc(NC(=O)N(C)C[C@H]2Oc3c(NC(=O)Nc4ccc(F)cc4)cccc3C(=O)N([C@H](C)CO)C[C@@H]2C)cc1,n,n,n
CC(=O)c1ccc(NC(=O)CSc2nc3ccc(NC(=O)c4ccccc4Cl)cc3s2)cc1,x,n,n
CCOC(=O)c1sc(SC)c2c1CC(c1ccc(OC)cc1)CC2=O (centres undefined),n,n,n
C[C@H]1CN([C@@H](C)CO)C(=O)Cc2cc(NC(=O)c3ccncc3)ccc2O[C@H]1CN(C)Cc1ccc(C(=O)Nc2ccccc2N)cc1,x,126.0,n
O=C(CSc1n[nH]c(-c2ccc(Cl)cc2Cl)n1)Nc1cccc2ccccc12,x,n,n
C[C@H]1CN([C@@H](C)CO)C(=O)c2cccc(NC(=O)Nc3ccc(F)cc3)c2O[C@H]1CN(C)Cc1ccc(C(=O)O)cc1,n,n,n
CSc1nc(N)n(-c2cc(Cl)cc(Cl)c2)n1,n,n,n
Cc1noc(C)c1NC(=O)Nc1ccc2c(c1)C(=O)N([C@@H](C)CO)C[C@H](C)[C@H](CN(C)S(=O)(=O)c1cn(C)cn1)O2,n,n,n
C[C@@H]1CCCCO[C@@H](CN(C)CC2CC2)[C@@H](C)CN([C@H](C)CO)C(=O)c2cc(NC(=O)Nc3ccc(C(F)(F)F)cc3)ccc2O1,n,119,n
O=C(COc1ccc(Br)cc1)Nc1cccc(-c2nc3ccccc3o2)c1,x,n,n
COc1ccccc1NC(=O)CSc1nc(-c2ccc(Cl)cc2)cc(C(F)(F)F)n1,x,u,n
COc1c2c(cc3oc(=O)ccc13)OC(C)(C)C=C2,n,n,n
Cc1ccc(N=Cc2cc3ccccc3nc2Cl)cc1Cl,89,114,n
SMILES,Hedgehog inh,NOMO-1 viab,MITF inh
COC(=O)c1cc(C)nc(Sc2ccccc2NC(=O)Nc2ccc(Cl)cc2)n1,n,109,n
C[C@@H]1CN([C@H](C)CO)C(=O)c2cc(NS(=O)(=O)c3ccc(Cl)cc3)ccc2O[C@@H]1CN(C)S(=O)(=O)c1cn(C)cn1,x,n,n
C[C@H]1CN([C@@H](C)CO)C(=O)c2cccc(N(C)C)c2O[C@@H]1CN(C)Cc1ccc(C(=O)O)cc1,n,n,n
C[C@]12CC[C@@H]3c4ccc(O)cc4CC[C@H]3[C@@H]1CCC2=O,72.8,n,n
C[C@@H]1CCCCO[C@@H](CN(C)CC2CCCCC2)[C@@H](C)CN([C@H](C)CO)C(=O)c2cc(NC(=O)Nc3ccc(F)cc3)ccc2O1,x,115,n
COc1ccc(CN2C(=O)C(O)(CC(=O)c3ccc(Cl)cc3)c3ccccc32)cc1OC (centres undefined),x,112,n
C[C@@H]1CN([C@H](C)CO)C(=O)c2cc(NC(=O)Nc3ccc4c(c3)OCO4)ccc2O[C@H]1CN(C)Cc1ccc(C(=O)O)cc1,x,n,n
C[C@H](CO)N1C[C@H](C)[C@H](CN(C)Cc2ccc(C(=O)Nc3ccccc3N)cc2)Oc2ccc(NS(=O)(=O)c3cccs3)cc2CC1=O,x,127.6,n
COc1ccc(-c2cc(C(F)F)n3ncc(C(=O)Nc4cccc(NC(C)=O)c4)c3n2)cc1,x,n,n
CNC[C@H]1Oc2c(NC(=O)c3nc4ccccc4s3)cccc2C(=O)N([C@H](C)CO)C[C@@H]1C,n,97,n
CC(C)NC(=O)N(C)C[C@@H]1OCCCC[C@@H](C)Oc2ccc(NC(=O)C3CCCCC3)cc2C(=O)N([C@H](C)CO)C[C@@H]1C,n,n,n
C[C@@H]1CN([C@@H](C)CO)C(=O)c2cccc(NC(=O)CCCCCC(=O)Nc3ccccc3N)c2O[C@H]1CN(C)Cc1ccc(Oc2ccccc2)cc1,x,141.4,n
C[C@@H]1CN([C@@H](C)CO)C(=O)Cc2cc(NS(=O)(=O)c3ccccc3)ccc2O[C@@H]1CN(C)Cc1ccc(C(F)(F)F)cc1,n,n,n
O=C(CN1C(=O)c2ccccc2S1(=O)=O)Nc1cccc(Br)c1,x,n,n
C[C@@H]1CN([C@@H](C)CO)C(=O)c2cc(NC(=O)Nc3ccc(C(F)(F)F)cc3)ccc2O[C@@H]1CN(C)C(=O)Nc1ccccc1,n,n,n
COC(=O)c1ccc(Cl)c(NC(=O)CSc2nc(C)cc(C(F)(F)F)n2)c1,x,n,n
CSc1ccccc1NC(=O)CN(c1ccc(C)c(Cl)c1)S(C)(=O)=O,x,n,n
O=C1c2cccc3cccc(c23)C(=O)N1CCc1cnc[nH]1,x,n,n
O=C(Nc1ccc(Cl)c(C(F)(F)F)c1)C(=S)NCc1ccco1,n,n,n
C[C@@H]1CN([C@H](C)CO)C(=O)Cc2cc(NC(=O)Cc3cn(C)c4ccccc34)ccc2O[C@@H]1CN(C)Cc1ccc(-c2ccccc2)cc1,n,110,n
CC(=O)N[N+]1=C(N)c2ccccc2C1,n,n,n
